# Reference: ChEMBL document CHEMBL3988442, “University of Dundee, Small-Polar-MMV Screening Library” (2021)
# Among all 48,000 compounds or so, about 13,000 (27%) showed an effect of 50% or more. The list shows a part of the results.
# Tested on: Wolbachia pipientis
# Test: Anti-Wolbachia Cell-Based Screen
# Assay type: functional
# Set-up: scale not given: in the data most compounds retested in dose-response had high values
# Details: 5 µM
row,SMILES,Percent Effect
1,COCCN1CCN(C(=O)N2CCCC2)Cc2ccc(C)nc21.O=C(O)C(F)(F)F,6.866%
2,O=S(=O)(NCc1cc2n(n1)CCNC2)c1ccc(OC(F)(F)F)cc1,12.96%
3,COc1nc2c(cc1C(=O)N(C)Cc1[nH]nc3c1CCC3)CCC2,7.806%
4,CO[C@H]1CN(C(=O)c2ccc(-c3cc[nH]n3)cc2)CC[C@H]1N,5.265%
5,Cc1nnc(NC(=O)NCc2ccc(OC(C)C)nc2)s1,85.37%
6,COc1ccc(Cl)cc1NCC(=O)N(Cc1ccccn1)C1CC1,-7.935%
7,O=C(CCc1nc(Cl)n[nH]1)NC1CCCN(CC2CCCCC2)C1 (centres undefined),-7.697%
8,O=C(NCC1(c2cccc(F)c2)CC1)N1CCC2(CCOC2)C1 (centres undefined),-9.611%
9,COc1ccc(-c2cc3nn(CC(=O)NC(C)C)c(=O)n3c(C)n2)cc1,109.7%
10,COc1ccc(OC)c(CN2CCC(c3cc(O)nc(C)n3)C2)c1 (centres undefined),99.72%
11,CCC[C@@H]1CN(C(=O)c2cc(-c3cccs3)n(C)n2)C[C@H]1NS(C)(=O)=O,96.45%
12,O=C(CN1CCOCC1)N1CCN(C2CCc3ccc(F)cc32)CC1 (centres undefined),-10.71%
13,NC(=O)CCNC(=O)Cc1cccc(I)c1,-0.109%
14,COCc1cccc(NS(=O)(=O)c2cc(C(=O)O)cs2)c1,-2.674%
15,CCN1CCCC1CN(Cc1cc[nH]n1)CC1CCN(CCOC)CC1 (centres undefined),-0.05242%
16,Cn1cc(CN2CC[C@H]3C[C@@H](c4nc(C5CC5)cs4)O[C@@H]3C2)cn1,-0.3412%
17,Cc1cn(CC(=O)NC2CCC3(CC2)OCCO3)c2ccccc12,-12.26%
18,N#CC(NC(=O)CCC(=O)NC1CCCC1)c1ccc(F)cc1F (centres undefined),-15.9%
19,Cc1nnsc1C(=O)N1CCCC(c2nccn2Cc2cscn2)C1 (centres undefined),19.06%
20,c1cnnc(N2CCCC2CNCc2nc3ccccc3o2)c1 (centres undefined),8.977%
21,O=C(O)c1ccc(Cc2cccc(F)c2)nc1,176.5%
22,Cc1nc(C)n(CC2CCCN(CC(=O)Nc3c(C)n[nH]c3C)C2)n1 (centres undefined),-12.55%
23,CC(C)C(=O)Nc1ccc(Sc2nncn2C)c(Cl)c1,7.85%
24,Cc1nn(C)c(C)c1NC(=O)CNc1ccc(F)c(C(F)(F)F)c1,-4.336%
25,O=C(NCCNc1ncccn1)c1scnc1Cl,2.928%
26,CN1CCCC(N2CCN(c3cc(C(F)(F)F)ccn3)CC2)C1 (centres undefined),-11.03%

row,SMILES,Percent Effect
1,CN(C)C(=O)c1cccc(NC(=O)CN2CCCCC2C2OCCO2)c1 (centres undefined),-9.797%
2,Cc1cc(C(F)(F)F)nc(C2CCN(C(=O)CO)CC2)n1,124.3%
3,Cc1ccc(NC2(C(=O)NCCCc3c(C)n[nH]c3C)CCCC2)cc1,12.56%
4,Cc1ccccc1CS(=O)(=O)NCCCN1CCCCC1,-4.018%
5,CCS(=O)(=O)N1CCC(c2nccn2Cc2ccncc2)CC1,17.72%
6,Cl.Cn1ncc2c1CCCC2NCc1cc(Br)cs1 (centres undefined),7.416%
7,CC(NCC(=O)N1CCc2sccc2C1)c1ccccc1F (centres undefined),93.75%
8,CN1CCCC1CCn1ccnc1-c1ccc2ccccc2n1 (centres undefined),-11.7%
9,C1CC(c2noc(C3CC3)n2)CN(CCOCC2CC2)C1 (centres undefined),14.88%
10,O=C(c1nc(COc2ccc3c(c2)OCO3)no1)N1CCCC1,8.865%
11,O=C(NCc1ncc[nH]1)c1c(F)cccc1I,-7.586%
12,CC1CCN(C(=O)NCC(=O)N(C)CC(F)(F)F)C1 (centres undefined),103.3%
13,Cc1nccc(C2CCCN(C(=O)c3cncnc3)C2)n1 (centres undefined),134.6%
14,CN(Cc1ncc(C(C)(C)C)o1)CC1CCCN1c1cccnn1 (centres undefined),16.2%
15,CC(C)CCN1CCC2(CC1)CN(C(=O)c1cnccn1)CCO2.O=C(O)C(F)(F)F,-8.642%
16,CN1CCOC(C(=O)Nc2nc(-c3ccc4c(c3)CCC4)n[nH]2)C1 (centres undefined),-12.56%
17,COCCCNC(=O)CN(C)C1CCCN(c2cccnn2)C1 (centres undefined),138.8%
18,Cc1cccc(N2CC3(CCN(c4nncs4)C3)CC2=O)c1 (centres undefined),106.3%
19,CC(C)N1CCC(Cc2cncc(-c3cccc(C(=O)O)c3)n2)C1 (centres undefined),113.7%
20,COCC1CN(Cc2cccnc2)Cc2nnn(CC3CC3)c21.O=C(O)C(F)(F)F.O=C(O)C(F)(F)F (centres undefined),-2.73%
21,c1cc2n(n1)CC(CNCc1ccc(OC3CCCCC3)nc1)CN2 (centres undefined),-3.239%
22,CCc1nsc(N2CCN(Cc3ccno3)CC2)n1,-4.168%
23,CCN1CCN(CCCNC(=O)c2cc3ccc(C)cc3nc2C)CC1,26.08%
24,Cc1ccc(Oc2c(F)cccc2OC[C@@H](N)CC(C)C)cc1,105.2%
25,CCn1c(CN2CCOC(Cn3cncn3)C2)nc2cc(F)ccc21 (centres undefined),8.019%
26,O=C(O)C(F)(F)F.O=C(O)C(F)(F)F.O=C1COC2(COCCN(Cc3cccnc3)C2)CN1c1ccoc1 (centres undefined),-8.923%

row,SMILES,Percent Effect
1,Cc1noc([C@H]2COC[C@H]3CN(C(=O)Cc4ccc(F)cc4)C[C@H]32)n1,-6.311%
2,c1cncc(OCC2CN(Cc3ccco3)Cc3nccn3C2)c1 (centres undefined),-2.745%
3,COCc1noc(-c2nn(-c3ccc(F)c(F)c3)c3c2CCC3)n1,-11.94%
4,Cc1ccc(Br)c(S(=O)(=O)NCc2cnn(C)c2)c1,-6.157%
5,O=C(NCC(O)c1cccc(F)c1)c1sccc1OC(F)F (centres undefined),13.48%
6,CCS(=O)(=O)N1CCCc2ccc(NC(=O)Cc3ccc(F)cc3)cc21,-6.577%
7,CCS(=O)(=O)Nc1ccc2c(c1)C1(CCOCC1)CN2C.O=C(O)C(F)(F)F,89.45%
8,CN1[C@H](CO)C[C@H](CNCc2ccc(Cl)c(F)c2)[C@@H]1c1ccccc1F,-19.47%
9,CCCN1CCCn2nc(CNC(=O)CC(C)n3ccnc3C)cc2C1 (centres undefined),-9.141%
10,N#Cc1cccc(N2CCCC3(CN(C(=O)NC4CC4)CCO3)C2)c1 (centres undefined),4.321%
11,CC(C)CN1CCN(C(=O)Nc2cc(C(F)(F)F)c[nH]c2=O)CC1,-8.263%
12,CN(C)CCO[C@H]1C[C@@H](O)C12CCN(c1cnccn1)CC2,0.5833%
13,CCC(=O)N1CCc2[nH]cnc2C12CCN(C1CCOCC1)CC2,-8.971%
14,c1ccc(-c2cc(CN3C[C@@H]4CC[C@H](C3)N(CC3CCC3)C4)on2)cc1,10.47%
15,Cc1ccc(C)c(C(=O)Nc2ccc(OC3CCN(C)CC3)cc2)c1,-4.844%
16,Cn1nc(CNC(=O)c2cccc(C(F)(F)F)c2)c2c1CCOC2,111.4%
17,COCc1nc(C(=O)NS(=O)(=O)c2ccc(C)c(C)c2)cs1,-2.372%
18,Cc1cc(CN2CC[C@H]3C[C@H](C(=O)Nc4cccnc4C)O[C@@H]3C2)no1.O=C(O)C(F)(F)F.O=C(O)C(F)(F)F,0%
19,CCn1cc(CN2CCCN(C(=O)c3ccc(C)o3)CC2)cn1,126.6%
20,COCCn1c2c(ccc1=O)CC(N)CC2 (centres undefined),-4.933%
21,CC(C)(C)c1cc(=O)n2c(n1)SCC(C(=O)NCc1ccco1)C2 (centres undefined),102.3%
22,COc1ccc(CN2CC[C@@]3(O)CCCC[C@H]3C2)cc1C(=O)O,-6.5%
23,Cn1nccc1CNC(=O)Cn1nc(C(F)(F)F)cc1C1CC1,104.1%
24,c1cc(C2CCN(c3cncnc3)CC2)ccn1,107.5%
25,Cc1cc2ccncc2n1CC1(O)CCN(C(=O)c2cccnc2)CC1,107.2%
26,COCCN1CCN(Cc2c(C)noc2C)Cc2ccc(C)nc21.O=C(O)C(F)(F)F.O=C(O)C(F)(F)F,-3.796%

row,SMILES,Percent Effect
1,CN(Cc1nc2ccccc2c(=O)[nH]1)C[C@@H]1CCCN2CCCC[C@H]12,-19.12%
2,Cc1ccc(CN2Cc3ccccc3O[C@]3(CC[C@H](CO)CC3)C2)o1.Cl,111.4%
3,CC(=O)NC1CCCN(C(=O)NCc2cccnc2-n2cccn2)C1 (centres undefined),-5.614%
4,CCOc1ccc(Cl)c(C(=O)NC(Cc2ccccc2)C(N)=O)n1 (centres undefined),-4.15%
5,N#Cc1ccc(CN2CCCCC2Cn2cncn2)c(F)c1 (centres undefined),-2.215%
6,Cl.Cl.NCC(=O)N1CCCC(c2cncc(Nc3ncccn3)n2)C1 (centres undefined),-7.502%
7,CN1CCCCC12Cc1ccccc1CN(C(=O)c1ccccc1)C2 (centres undefined),117.9%
8,CC(C)c1nn(C)c(N(C)C)c1CNCc1cccnc1,3.817%
9,CN(Cc1ccco1)C[C@@H]1OC[C@H]2CN(Cc3nccs3)CC[C@H]21.O=C(O)C(F)(F)F.O=C(O)C(F)(F)F,3.908%
10,CN(Cc1cccc(Cl)c1)C(=O)Cn1nc(-c2ccc(F)cc2)oc1=O,-8.099%
11,COc1cccc(OC2CN(C(=O)C3CCCN(C(=O)N(C)C)C3)C2)c1 (centres undefined),-3.604%
12,CCN(C)C[C@@H]1CN(Cc2cccc(Cl)c2)C[C@@H]1CO,-21.33%
13,CN(C)C(=O)CO[C@@H]1CC[C@H]2[C@H]1OCCN2c1ncc(F)cn1.O=C(O)C(F)(F)F,112.4%
14,CN(C)CCN1C(=O)CO[C@@H]2CN(c3ncc(F)cn3)C[C@H]21,-1.223%
15,CN(CCN1CCCCCC1)c1nccc(N2CCC(O)C2)n1 (centres undefined),17.45%
16,CCN(CC(C)C#N)C(=O)CNc1ccc(C(N)=O)c(C)c1 (centres undefined),94.3%
17,O=C(CN1CCCC(c2ccn[nH]2)C1)Nc1nncs1 (centres undefined),12%
18,Cc1ccccc1NC(=O)NCCn1nc(C(F)(F)F)n(C)c1=O,4.371%
19,Cc1ccc(N(C)CC(O)COCc2ccccc2)c(C)c1 (centres undefined),-35.03%
20,Cc1nc(C)n(CC2CCCN(Cc3cc(C#N)ccc3F)C2)n1 (centres undefined),126.4%
21,O=C(c1ccnnc1)N1C[C@@H]2CN(c3ncccn3)C[C@@H]2C1,15.26%
22,CCC1c2cccn2CCN1S(=O)(=O)N1CCOCC1 (centres undefined),79.2%
23,Cn1cnc2c1C(COCC1CC1)CN(Cc1ccsc1)C2 (centres undefined),3.226%
24,O=C1NCCCCC1NC(=O)C1(Oc2ccc(Cl)cc2)CCNCC1 (centres undefined),4.291%
25,CC(C)(C(=O)NCc1n[nH]c(=O)[nH]1)c1ccc(F)cc1,1.866%
26,Cc1csc(CN(CC2CCCO2)C(=O)c2occc2C)n1 (centres undefined),-7.004%
